# Hits are enriched below; roughly 2.7% of the tested compounds scored in any of these assays.
# TMEM16A act – activators or potentiators of mouse TMEM16A chloride channel; Q8BHY3; HEK293 TMEM16A/YFP-H148Q/I152L, iodide quench fluorescence; active compounds read low; B-score at 10 µM; hit rate 0.3% among 340,000; AID 623877;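 active = fluorescence-ratio B-score plate-corrected deviation score at least 3 library SD below zero, with starting fluorescence score within 5 deviations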;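 also: channel opened by trigger with iodide after compound preincubation; score built on the fluorescence ratio of max minus min over baseline; more negative score means more quench and so TMEM16A activation or potentiation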
# PP1 counter – PP1-alpha (human) inhibition in PP5 counter-screen | inhibition, % at 6.7 µM | purified PP1alpha, OMFP fluorescence | P62136 | hit rate 0.9% among 320,000;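 active = inhibition above the mean inhibition of all tested compounds plus 3 SD, computed separately for each screening campaign, cut at about 15% in these data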
# Target sequence (P62136 whole entry, looked up): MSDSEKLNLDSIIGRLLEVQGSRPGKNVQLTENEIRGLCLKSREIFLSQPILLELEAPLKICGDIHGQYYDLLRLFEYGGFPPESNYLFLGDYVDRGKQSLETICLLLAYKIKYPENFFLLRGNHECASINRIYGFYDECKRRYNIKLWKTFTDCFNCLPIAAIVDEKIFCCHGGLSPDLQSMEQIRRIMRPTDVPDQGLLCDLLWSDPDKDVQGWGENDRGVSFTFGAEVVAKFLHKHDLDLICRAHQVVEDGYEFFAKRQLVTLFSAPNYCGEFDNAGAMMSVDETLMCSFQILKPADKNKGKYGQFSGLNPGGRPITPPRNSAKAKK
# FID counter – displaces DNA intercalator in HCV helicase counter-screen; hit rate 0.17% among 290,000; inhibition, % at 7.9 µM; AID 1845; DNA fluorescent intercalator displacement, fluorescence; in the data active = inhibition above about 37%;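 also: 0% = vehicle and 100% = reference compound; higher means more ethidium bromide displaced from hairpin DNA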
# ANO1 block – mouse TMEM16A channel inhibition, primary screen; HEK293 TMEM16A/YFP iodide influx fluorescence, ionomycin; normalized B-score (activity score, 25-100; higher = stronger inhibition) at 10 µM; hit rate 1.2% among 310,000; AID 588511;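 active = ratio plate-corrected score three or more library SD toward inhibition, starting fluorescence score within five deviations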;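 also: score derived from kinetic fluorescence span divided by baseline fluorescence per well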
# PREPL inh – inhibits the human prolyl oligopeptidase-like enzyme. recombinant PREPL, fluorescence polarization activity-based probe. hit rate 0.68% among 320,000. AID 2751. inhibition, % at 5.96 µM. Q4J6C6; in the data active = inhibition above about 43%;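 also: 0% = enzyme with DMSO and 100% = wells lacking enzyme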
# PP5 primary – blocks human protein phosphatase 5 activity; inhibition, % at 6.7 µM; purified PP5c, OMFP substrate fluorescence; hit rate 0.18% among 320,000; P53041;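 active = inhibition above the campaign's mean inhibition across all tested compounds plus 3 SD, cut at about 9.5% in these data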;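 also: 0% = DMSO only and 100% = 100 µM cantharidin control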
# PP1 confirm – human PP1 phosphatase inhibition, confirmation. shares compounds with PP1 counter. purified PP1alpha, OMFP substrate fluorescence. inhibition, % at 6.7 µM. hit rate 52% among 1,900. AID 2358;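 active = mean PP1 inhibition above a set limit taken from the earlier primary screen, cut at about 15% in these data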
# PP5 counter – counter-screen for PP1 inhibitors: human PP5 phosphatase inhibition | AID 2360 | purified PP5c, OMFP fluorescence | shares compounds with PP1 counter | inhibition, % at 6.7 µM | hit rate 4% among 1,900;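 active = mean PP5 inhibition over triplicate wells above about 9.5% taken from the earlier PP1 screen, limit read from the data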
# * marks the source's active call; other numbers are inactive results; i = inactive; / = no result given.
SMILES,TMEM16A act,PP1 counter,FID counter,ANO1 block,PREPL inh,PP5 primary,PP1 confirm,PP5 counter
COc1cccc(N=Nc2ccc3cccnc3c2O)c1,i,30.8*,-6.4,i,10.1,4.4,24.9*,-2.1
N=c1n(CCN2CCCCC2)c2ccccc2n1CC(=O)c1ccc(Cl)c(Cl)c1,i,27.4*,16.7,i,43.2*,-0.7,-18.0,0.2
COc1ccc(-c2nnc(NC(=O)c3ccc(F)cc3)o2)cc1,i,24.4*,-9.4,i,6.8,3.5,25.1*,-2.5
COc1ccc(/C=N\NC(=O)c2cc(O)c(O)c(O)c2)cc1COc1ccc(C(=O)OCC(C)C)cc1,i,26.8*,-16.4,i,15.4,7.0,25.3*,0.1
CN(C)c1ccc(C2CNC(c3ccc(Cl)c([N+](=O)[O-])c3)c3[nH]c4ccccc4c32)cc1 (stereo not drawn),i,20.5*,7.5,i,33.0,4.3,17.3*,0.5
O=C(COc1coc(CN2CCc3ccccc32)cc1=O)NCCc1ccccc1,i,-0.4,/,i,17.7,-1.4,/,/
Cc1ccc(S(=O)(=O)N[C@H](C(=O)NC2CCC(C)CC2)C(C)C)cc1 (stereo partly drawn),i,/,/,/,6.2,/,/,/
NC(=O)C1(NC2CCCCC2)CCN(Cc2ccccc2)CC1,i,/,/,/,/,/,/,/
Cc1ccsc1C(=O)OCC(=O)NCc1ccc(Cl)cc1,i,0.1,/,/,-3.4,2.3,/,/
Cc1ccc(C)c(-c2nnc(NC(=O)COc3ccccc3)o2)c1,i,21.8*,/,i,1.9,-0.3,20.9*,-2.4
Cc1ccc(NC(=O)C2C3CCC(O3)C2C(=O)O)c(Br)c1 (stereo not drawn),i,66.5*,-2.9,i,-2.5,73.0*,19.6*,27.6*
COc1cc(/C=N/Nc2nc(Nc3ccccc3)nc(-n3nc(C)cc3C)n2)cc(OC)c1OC,i,24.2*,-17.3,i,11.9,6.2,34.5*,3.1
Cc1ccc(C)c(-c2nnc(NC(=O)CCS(=O)(=O)c3ccccc3)o2)c1,i,4.3,/,i,5.6,0.0,/,/
COc1cccc(/C=C/c2ccc3cccc(O)c3n2)c1,i,19.0*,-11.0,i,7.0,0.5,18.7*,-1.3
COc1ccccc1C(=O)OCC(=O)Nc1ccccc1OC(F)F,i,-3.8,-12.2,i,-10.1,0.9,/,/
COc1ccc(/C=C2\CCC(C3CCCC3)C2=O)c(OC)c1OC (stereo not drawn),i,-1.6,-14.5,i,15.7,-0.9,/,/
CN(C(=O)COC(=O)C12CC3CC(CC(Cl)(C3)C1)C2)c1ccccc1,i,/,/,/,4.1,/,/,/
CCOC(=O)c1cc(C(=O)OCC)c(=O)[nH]c1N1CCCC1,i,-0.2,-5.3,i,1.1,0.5,/,/
O=C1CCN(Cc2ccco2)C(=S)N1,i,/,/,/,/,/,/,/
Cc1ccc(C(C(=O)NC2CCCCC2)N(CC2CCCO2)C(=O)CCCC(=O)Nc2ccccn2)cc1 (stereo not drawn),i,1.2,-47.0,i,7.6,2.8,/,/
O=C(CCC1CCCC1)Nc1ccccc1-c1ccccc1,i,3.4,-21.9,i,21.0,1.4,/,/
CCCCn1c(=O)[nH]c(=O)c2c1nc(-c1ccc(C)c([N+](=O)[O-])c1)n2CC,i,1.8,-18.7,i,18.0,3.7,/,/
CCOCc1cc(CN2CCC(CCC(=O)NC3CC3)CC2)ccc1OC,i,-2.9,-2.3,i,0.5,3.0,/,/
Cc1ccc(OCCC(=O)OC(C)C(=O)NC2CC2)cc1 (stereo not drawn),i,-1.9,/,i,2.6,-3.2,/,/
COC(=O)c1ccc(NC(=O)c2ccc(NC(=O)c3ccco3)cc2)cc1,i,29.5*,-12.8,i,2.9,1.6,26.2*,-1.6
SMILES,TMEM16A act,PP1 counter,FID counter,ANO1 block,PREPL inh,PP5 primary,PP1 confirm,PP5 counter
COc1ccc(C2NCCc3c2[nH]c2ccccc32)cc1CSc1nc2ccccc2s1 (stereo not drawn),i,18.8*,7.9,i,39.6,4.1,-11.4,1.9
CN(c1ccc(F)cc1)S(=O)(=O)c1ccc(Cl)c(C(=O)NCC(c2ccco2)N2CCCCC2)c1 (stereo not drawn),i,/,/,/,/,/,/,/
CCOC(=O)Cc1cc(=O)n2[nH]c(-c3ccccc3)c(-c3ccccc3)c2n1,i,39.1*,-18.6,i,1.7,4.3,40.5*,-1.1
Cc1ccc(S(=O)(=O)N2[C@@H](c3cccc(Cl)c3)C(C(=O)O)=CC[C@H]2c2ccc(C(C)C)cc2)cc1,i,29.0*,/,100*,1.0,2.2,21.0*,2.0
O=C(NCc1ccc2c(c1)OCO2)C12CN(Cc3ccccc3)CC1C(c1cccc([N+](=O)[O-])c1)=NO2 (stereo not drawn),i,25.3*,-5.5,i,21.7,1.5,11.9,-2.2
Cc1ccc(/C=N/Nc2ccnc3cc(Cl)ccc23)c(C)c1,i,33.1*,4.0,i,19.0,5.9,2.8,2.4
O=C(N/N=C/c1ccccn1)c1cc(-c2cccc3ccccc23)n[nH]1,i,18.9*,-2.3,i,15.5,1.0,26.6*,2.7
NNC(=O)c1ccc(CN2CCCCC2)o1,i,-12.2,5.3,i,-4.4,4.9,/,/
O=C(CN1C(=O)/C(=C2\SC(=S)N(CCS(=O)(=O)O)C2=O)c2ccccc21)Nc1cccc(Br)c1,i,36.6*,57.6*,i,-0.7,1.8,38.8*,-1.6
COc1ccc(/C=C/c2ccc3c(Br)ccc(O)c3n2)cc1,i,22.3*,-12.1,i,14.8,0.9,19.1*,-6.0
Cc1ccc(S(=O)(=O)NCCCCC(NC(=O)OC(C)(C)C)C(=O)O)cc1 (stereo not drawn) (tested in a mixture with another compound),i,-2.6,-24.8,i,-3.4,1.2,/,/
Cc1ccc(S(=O)(=O)N2[C@@H](c3ccc(F)cc3)C(C(=O)O)=CC[C@H]2c2ccc(C(C)C)cc2)cc1,i,19.4*,/,100*,3.3,3.7,11.8,2.6
NC(=O)CC(NC(=O)c1ccc(Br)cc1)c1ccc(N2CCCCCCC2)c([N+](=O)[O-])c1 (stereo not drawn),i,7.0,-21.8,i,11.5,6.2,/,/
COc1ccc(C(C)=O)cc1CC(=O)Nc1cccc(S(=O)(=O)N2CCOCC2)c1,i,-3.6,/,/,-0.3,-2.9,/,/
CCN(Cc1ccccc1)S(=O)(=O)c1ccc(C(=O)Nc2nnc(C3CC3)o2)cc1,i,42.6*,/,i,10.1,2.8,34.1*,-3.9
